Assay outcomes as filed in PubChem.
uPA generation – qHTS for Inhibitors of Cell Surface uPA Generation | cell surface uPA generation assay, qHTS | Potency, µM (top dose mostly 38.3 µM), inactives show top-dose activity change, negative = inhibition, hits mostly inhibitors | 0.31% of 330,000 active | AID 540303, 2011; active means well fitted inhibition curve with a large enough effect; inconclusive means small, poorly fitted or top-dose-only effect; inactive means no such curve, though single readings can be large or run the other way; tested in mouse RAW 264.7 cells; further: potency means the concentration at half of the fitted maximal effect; nearly all actives have a fitted effect of over 55% in size
DT40 TDP1 CPT – qHTS for Inhibitors of human tyrosyl-DNA phosphodiesterase 1 (TDP1): qHTS in cells in presence of CPT; chicken DT40 Tdp1-/-;hTDP1 cells + 20 nM CPT, ATP luminescence, 48 h; Potency, µM (doses to about 46.2 µM), inactives show top-dose activity change, negative = growth inhibition, actives largely listed as inhibitors; 12% of 420,000 active; AID 686979, 2013; further: potency means the concentration at half of the fitted maximal effect; nearly all actives have a fitted effect of over 55% in size
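Cell growth measured by CellTiter-Glo luminescence after a minimum 48 h, 37 C compound exposure with 20 nM CPT in Tdp1-knockout DT40 cells stably expressing hTDP1, seeded 400/well; qHTS titration format.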
IL-1B inflam inh – qHTS for Inhibitors of Inflammasome Signaling: IL-1-beta AlphaLISA Primary Screen. THP-1 LPS/ATP IL-1B secretion, AlphaLISA, 16 h; stronger effect = lower value. activity change, % at 57.5 µM. 4.7% of 360,000 active. AID 743279, 2014; in the data active means activity change below about -50%; inconclusive means mostly about -30% to -49%
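Secreted IL-1B measured by AlphaLISA bead assay after 16 h compound exposure of THP-1 cells; compounds (final up to 57.5 uM) added 1 h before LPS (250 ng/mL) and ATP (1.25 mM) stimulation; lower signal means less secretion.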
HT1080 IDH1KD tx – qHTS for induction of synthetic lethality in tumor cells producing 2HG: qHTS for the HT-1080-IDH1KD cell line | AID 686971, 2013 | HT-1080 IDH1 knockdown viability, ATP luminescence, 48 h | 2% of 360,000 active | Potency, µM (series often up to 46.1 µM), for inactives: top-dose activity, negative = toxicity, actives largely listed as cytotoxic;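 further: potency means the concentration at half of the fitted maximal effect; 0% = DMSO wells and -100% = cell-free medium wells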
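Cytotoxicity counter-line: IDH1KD HT-1080, 48 h, CellTiter-Glo. Curves classed by r2, magnitude and activity.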
HT1080NT lethal – qHTS for induction of synthetic lethality in tumor cells producing 2HG: qHTS for the HT-1080-NT fibrosarcoma cell line; HT-1080-NT fibrosarcoma viability, CellTiter-Glo ATP luminescence, 48 h; Potency, µM (top dose mostly 46.1 µM), without a hit: at the top dose activity, negative = less viability, hits mostly cytotoxic; 1.6% of 360,000 active; AID 686970, 2013;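 further: NT is the 2HG producing partner of a matched IDH1 knockdown line; potency means the concentration at half of the fitted maximal effect; 0% = DMSO-treated cells and -100% = media-only wells without cells; nearly all actives have a fitted effect of over 55% in size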
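Toxicity toward the 2HG-producing NT line was scored as %Activity, normalised to DMSO and no-cell wells, from CellTiter-Glo luminescence after 48 hours' treatment.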
DT40 TDP1 no CPT – qHTS for Inhibitors of human tyrosyl-DNA phosphodiesterase 1 (TDP1): qHTS in cells in absence of CPT; 15% of 420,000 active; DT40 Tdp1-/- hTDP1 cells, no CPT, ATP luminescence, 48 h; Potency, µM (highest dose often 46.2 µM), for inactives: at the highest dose activity change, negative = growth inhibition, actives largely listed as inhibitors; further: potency means the concentration at half of the fitted maximal effect; nearly all actives have a fitted effect of over 55% in size
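Chicken DT40 Tdp1-/- cells stably complemented with human TDP1 were seeded at 400 cells/well with DMSO in place of 20 nM camptothecin. After compound pinning, cells grew at least 48 hr at 37 °C; viability read by CellTiter-Glo luminescence.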
Starred values were filed as active, the others as inactive; u = inconclusive; x = no result given; [ ] = dose if it differs, or a comment. Most compounds without a hit are left out; they make up all but 19% or so of the library. Unless noted, the call rests on the fitted dose curve; in most records, active means well fitted curve in the direction sought with a large enough effect; inconclusive means small, poorly fitted or top-dose-only effect, or another doubt; inactive means no such curve, though single readings can be large; an effect the other way counts as inactive or inconclusive. Unless noted, on the % scale 0 is the no-effect control and ±100 the full control effect.

SMILES	uPA generation	DT40 TDP1 CPT	IL-1B inflam inh	HT1080 IDH1KD tx	HT1080NT lethal	DT40 TDP1 no CPT
Cc1c(Cl)cccc1NC(=O)Nc1nnc(N(C)Cc2ccccc2)s1	x	u	x	x	x	-27.3%
O=C(NC12CC3CC(CC(C3)C1)C2)c1ccccc1	-1.5%	4.3%	-13.8	4.8%	17.6%	2.3%
COc1cc2c(cc1OC)CN(C(=O)c1nn(Cc3ccccc3)c(=O)c3ccccc13)CC2	-1.7%	u	u	0.9%	5.4%	16.4µM*
COc1ccc(-c2[nH]c(-c3ccccc3)nc2SCC(=O)Nc2nccs2)cc1	6.5%	18.4µM*	-14.0	-6.7%	-6.9%	23.1µM*
CCN(CC)CCNC(=O)COc1ccc(OC)cc1	-2.7%	18.1%	9.4	4.0%	7.4%	10.9%
Cc1cccc(CSc2nc3c(c(=O)[nH]2)CCC3)c1	10.4%	u	17.9	6.7%	2.3%	u
CCc1ccc(CNC(=O)C2CCCN(c3nn4c(=O)cc(C)nc4s3)C2)cc1 (stereo not drawn)	4.0%	-28.0%	-6.8	-2.3%	-8.3%	-22.5%
CCOc1ccc(-n2c(/C=C/c3cccc(F)c3)nc3cc(OC)c(OC)cc3c2=O)cc1	x	9.2µM*	x	x	x	9.2µM*
Cc1ccc(NC(=O)CSc2nnc3c(n2)[nH]c2ccccc23)cc1	-1.9%	3.4%	20.2	2.6%	2.3%	8.4%
CC(C)NC(=O)c1cc(C2CCCCN2S(=O)(=O)c2ccc(C#N)cc2)on1 (stereo not drawn)	x	-5.3%	-20.3	6.1%	-0.8%	-23.7%
Cc1ccc(OCC(=O)Nc2ccc(-c3nc4ccc(C)cc4o3)cc2)cc1	x	16.4µM*	x	x	x	18.4µM*
CCOC(=O)C1CCN(C(=O)c2ccc(S(=O)(=O)Nc3ccccc3OC)cc2)CC1	u	9.2µM*	35.9	-0.4%	-5.8%[9.24 µM]	u
CCOc1ccccc1-c1nc(-c2ccc(NC(=O)c3ccc(Br)o3)cc2)no1	-4.0%	23.1µM*	-18.3	u	u	u
NS(=O)(=O)c1ccc(NC(=O)c2ccc3c(c2)CCCC3)cc1	8.6%	-11.1%	20.4	-7.3%	-2.6%	-16.4%
NS(=O)(=O)c1ccc(Nc2nc(-c3cccnc3)cs2)cc1	-3.1%	-32.4%	5.7	14.8%	13.5%	u
CCOC(=O)c1[nH]c2cc3c(cc2c1NC(=O)CN1CCc2ccccc2C1)OCO3	-13.9%	16.4µM*	-15.3	-24.4%	-2.4%	11.6µM*
COc1ccc2oc3c(ccc[n+]3C)c(=O)c2c1	x	-6.3%	13.5	5.5%	18.6%	-0.1%
COc1cc(CNc2ccc(S(N)(=O)=O)cc2)ccc1OCc1ccccc1F	-8.0%	18.4µM*	-7.1	-9.8%	-2.4%	u
Cc1ccc(/C=C/C(=O)NC(=S)Nc2ccccc2C(=O)NC2CCCCC2)cc1	2.0%	13µM*	-10.6	18.6%	6.8%	11.6µM*
Cc1ccc(C)c2[nH]c(=O)c(CN(CCN3CCCC3)C(=O)Nc3cccc(Cl)c3)cc12	-6.2%	23.1µM*	u	u	u	18.4µM*
CN(C1CCCCC1)S(=O)(=O)c1ccc(C(=O)N2CCN(c3nc4ccccc4s3)CC2)cc1	-2.2%	23.1µM*	11.5	8.9%	0.4%	14.6µM*
